PubChem BioAssay (NCATS)
Values without a mark were called inactive. Results filed as inconclusive are left out. Where a call stands in place of a potency, no number is given. Activity calls are given as the source filed them. Calls follow the shape of the dose curve; as a rule, active = well fitted curve in the direction sought with a large enough effect; inconclusive = small, poorly fitted or top-dose-only effect, or another doubt; inactive = no such curve, though single readings can be large; an effect the other way counts as inactive or inconclusive.

Experiments:
[1] = qHTS assay for measurement of the activity of small molecule inhibitors on Zika virus induced Caspase-3 activity in human iPSC derived neural progenitor cells (hNPCs) (AID 1224857); also: nearly all actives have a fitted effect of over 65% in size
Summary of the method: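 In medium with heparin 2 ug/ml and cyclopamine 2 uM, hNPCs (350 cells/well) received compound for one hour and then Zika virus at 2 FFU/cell; caspase activity was measured by Caspase-Glo 3/7 luminescence 6 h post-infection.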

[2] = qHTS assay for measurement of the activity of small molecule inhibitors on Zika virus induced Caspase-3 activity in human astrocytoma cells (AID 1224859)
Summary of the method: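 A cell-based luminescent caspase-3/7 assay used SNB-19 cells infected with ZIKV (2 FFU/cell) for 6 h following 1 h compound pretreatment.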

[3] = NS1 protein of Zika virus - qHTS assay to identify small molecule inhibitors in human HEK 293 cells (AID 1347053); also: series mostly up to about 46 µM; nearly all actives have a fitted effect of over 55% in size
Summary of the method: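 In this cell-based screen, HEK 293 cultures received compound for one hour before Zika MR766 at MOI = 0.5. NS1 was quantified 24 hours later by TR-FRET, normalized to virus-free wells and infected wells.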

[4] = qHTS of pediatric cancer cell lines to identify multiple opportunities for drug repurposing: Primary screen for TC32 cells (AID 1347089); also: nearly all actives have a fitted effect of over 60% in size
Summary of the method: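 qHTS, TC32, 48 h drug treatment, CellTiter-Glo luminescence as a proxy for metabolically active cells; primary top concentration 46 µM (MIPE 11-pt, NPC 8-pt); confirmatory 11-pt.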

[5] = qHTS of pediatric cancer cell lines to identify multiple opportunities for drug repurposing: Primary screen for DAOY cells (AID 1347090); also: series mostly up to about 46 µM; nearly all actives have a fitted effect of over 55% in size
Summary of the method: (§1)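 Cell viability, CellTiter-Glo luminescence; 500-1,000 cells/well, 8- or 11-point titration, 48 h compound exposure at 37 degrees C, 5% CO2. Controls: DMSO neutral, bortezomib 2.3 µM final as positive.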

[6] = qHTS of pediatric cancer cell lines to identify multiple opportunities for drug repurposing: Primary screen for SJ-GBM2 cells (AID 1347091)
Summary of the method: as §1

[7] = qHTS of pediatric cancer cell lines to identify multiple opportunities for drug repurposing: Primary screen for A673 cells (AID 1347092); also: nearly all actives have a fitted effect of over 45% in size
Summary of the method: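 Luminescence from CellTiter-Glo, taken after 15 min at room temperature, served as the proxy for metabolically active cells following 48 h treatment. Both potency and efficacy were taken from curves fitted to the titration data.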

[8] = qHTS of pediatric cancer cell lines to identify multiple opportunities for drug repurposing: Primary screen for SK-N-MC cells (AID 1347093); also: potency is read from the fitted curve at half-maximal effect
Summary of the method: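 Metabolically active cells were quantified by ATP-dependent luminescence (CellTiter-Glo, 15 min at room temperature) following 48 h treatment. Cells had been plated at 500-1,000 per well and settled for 5 h beforehand.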

[9] = qHTS of pediatric cancer cell lines to identify multiple opportunities for drug repurposing: Primary screen for BT-37 cells (AID 1347094); also: series mostly up to about 57 µM
Summary of the method: (§2)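 Plated cells (500-1,000 per well, growth media) were allowed to settle for 5 hours, treated with compound dilutions for 48 hours, then lysed with CellTiter-Glo for 15 min at room temperature before luminescence reading.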

[10] = qHTS of pediatric cancer cell lines to identify multiple opportunities for drug repurposing: Primary screen for NB-EBc1 cells (AID 1347095)
Summary of the method: as §2

[11] = qHTS of pediatric cancer cell lines to identify multiple opportunities for drug repurposing: Primary screen for U-2 OS cells (AID 1347096); also: nearly all actives have a fitted effect of over 50% in size
Summary of the method: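 Cells (500-1,000/well) rested 5 h, then received compounds for 48 h; metabolically active cells were measured by CellTiter-Glo luminescence. Final concentrations spanned up to 46 µM (MIPE, 11-point) or 0.59 nM-46 µM (NPC, 8-point) in primary screens, 11-point in follow-ups.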

[12] = qHTS of pediatric cancer cell lines to identify multiple opportunities for drug repurposing: Primary screen for Saos-2 cells (AID 1347097); also: nearly all actives have a fitted effect of over 40% in size
Summary of the method: as §2

SMILES | Potency [1] | outcome [2] | Potency [3] | Potency [4] | Potency [5] | Potency [6] | Potency [7] | Potency [8] | Potency [9] | Potency [10] | Potency [11] | Potency [12]
O=C(CS(=O)Cc1ccco1)NC/C=C\COc1cc(CN2CCCCC2)ccn1 (stereo not drawn) | inactive | inactive | inactive | inactive | inactive | inactive | inactive | inactive | inactive | inactive | inactive | inactive
O=C(O)c1ccc(OCCN2CCCCC2)cc1 | inactive | inactive | inactive | inactive | inactive | inactive | inactive | inactive | inactive | inactive | inactive | inactive
Cn1c(=O)c2c(ncn2CC(=O)O)n(C)c1=O | inactive | inactive | inactive | inactive | inactive | inactive | inactive | inactive | inactive | inactive | inactive | inactive
COC(=O)/C=C(/C)N | inactive | inactive | inactive | inactive | inactive | inactive | inactive | inactive | inactive | inactive | inactive | inactive
Cc1ccc2c(Cl)cc(Cl)c(O)c2n1 | inactive | inactive | inactive | inactive | inactive | inactive | inactive | inactive | inactive | inactive | inactive | inactive
COC(=O)c1cc(Cl)ccc1NS(=O)(=O)C(F)(F)F | inactive | inactive | inactive | inactive | inactive | inactive | inactive | inactive | inactive | inactive | inactive | inactive
CCCc1c2oc(C(=O)O)cc(=O)c2cc2c(=O)cc(C(=O)O)n(CC)c12 | inactive | inactive | inactive | inactive | inactive | inactive | inactive | inactive | inactive | inactive | inactive | inactive
CN(C)CCN1CCN(c2cccc(Cl)c2)C1=O | inactive | inactive | inactive | inactive | inactive | inactive | inactive | inactive | inactive | inactive | inactive | inactive
CCOC(=O)C(=O)c1csc(NC=O)n1 | inactive | inactive | inactive | inactive | inactive | inactive | inactive | inactive | inactive | inactive | inactive | inactive
COCCOCC(OC)OC | inactive | inactive | inactive | inactive | inactive | inactive | inactive | inactive | inactive | inactive | inactive | inactive
CCN(CC)CC(=O)OCC(=O)[C@@]1(O)CC[C@H]2[C@@H]3CCC4=CC(=O)CC[C@]4(C)[C@H]3[C@@H](O)C[C@@]21C | inactive | inactive | inactive | inactive | inactive | inactive | inactive | inactive | inactive | inactive | inactive | inactive
CC(C)NCCCC1(C(N)=O)c2ccccc2-c2ccccc21 | inactive | inactive | inactive | inactive | inactive | inactive | inactive | inactive | inactive | inactive | inactive | inactive
O=C1[C@@H]2[C@H]3CC[C@H](C3)[C@@H]2C(=O)N1CCCCN1CCN(c2ncccn2)CC1 | inactive | inactive | inactive | inactive | inactive | inactive | inactive | inactive | inactive | inactive | inactive | inactive
COc1ccc(CCC(C)=O)cc1 | inactive | inactive | inactive | inactive | inactive | inactive | inactive | inactive | inactive | inactive | inactive | inactive
CCOC(=O)C(=O)CCCCCCl | inactive | inactive | inactive | inactive | inactive | inactive | inactive | inactive | inactive | inactive | inactive | inactive
CCCCOC(=O)CCCCCCCCC(=O)OCCCC | inactive | inactive | inactive | inactive | inactive | inactive | inactive | inactive | inactive | inactive | inactive | inactive
CO/N=C(\C(=O)O)c1csc(NC(=O)CCl)n1 | inactive | inactive | inactive | inactive | inactive | inactive | inactive | inactive | inactive | inactive | inactive | inactive
[O-][n+]1cccc(/C(Cl)=N/OC[C@@H](O)CN2CCCCC2)c1 | inactive | inactive | inactive | inactive | inactive | inactive | inactive | inactive | inactive | inactive | inactive | inactive
NC(=O)NC1N=C([O][Al])NC1=O (stereo not drawn) | inactive | inactive | inactive | inactive | inactive | inactive | inactive | inactive | inactive | inactive | inactive | inactive
CC(C)OP(=O)(CP(=O)(OC(C)C)OC(C)C)OC(C)C | inactive | inactive | inactive | inactive | inactive | inactive | inactive | inactive | inactive | inactive | inactive | inactive
CCCCCCn1c(=O)c2c(ncn2C)n(C)c1=O | inactive | inactive | inactive | inactive | inactive | inactive | inactive | inactive | inactive | inactive | inactive | inactive

SMILES | Potency [1] | outcome [2] | Potency [3] | Potency [4] | Potency [5] | Potency [6] | Potency [7] | Potency [8] | Potency [9] | Potency [10] | Potency [11] | Potency [12]
CNC(=O)c1cnn(-c2nc(N)c3ncn([C@@H]4O[C@H](CO)[C@@H](O)[C@H]4O)c3n2)c1 | inactive | inactive | inactive | inactive | inactive | inactive | inactive | inactive | inactive | inactive | inactive | inactive
O=C(O)Cn1c(=O)n(Cc2ccc(Br)cc2F)c(=O)c2ccc(Cl)cc21 | inactive | inactive | inactive | inactive | inactive | inactive | inactive | inactive |  | inactive | inactive | inactive
COC(=O)c1ccc(NC(C)=O)cc1OC | inactive | inactive | inactive | inactive | inactive | inactive | inactive | inactive | inactive |  | inactive | 
NC(=O)COCCN1CCN(C(c2ccccc2)c2ccc(Cl)cc2)CC1 (stereo not drawn) | inactive | inactive | inactive | inactive | inactive | inactive | inactive | inactive | inactive | inactive | inactive | inactive
CC[N+]1(CC)CCC(=C(c2ccccc2)c2ccccc2)C1C (stereo not drawn) | inactive | inactive | inactive | inactive | inactive | inactive | inactive | 18.8 µM (active) |  |  | inactive | inactive
CCCCOCCOC(=O)c1cccnc1 | inactive | inactive | inactive | inactive | inactive | inactive | inactive | inactive | inactive | inactive |  | inactive
COc1ccc(OC(=O)N(CC(=O)O)Cc2ccc(OCCc3nc(-c4ccccc4)oc3C)cc2)cc1 | inactive | inactive | inactive | inactive | inactive | inactive | inactive |  | inactive | inactive | inactive | 
CC(C)(c1ccc(O)cc1)c1ccc(O)cc1 | inactive | inactive | inactive | inactive | inactive | inactive | inactive |  | inactive | inactive | inactive | 
O=C1CCCc2c(O)cccc21 | inactive | inactive | inactive | inactive | inactive | inactive | inactive | inactive |  | inactive | inactive | inactive
CN1N=C(C(N)=O)CCC1=O | inactive | inactive | inactive | inactive | inactive | inactive | inactive | inactive | inactive |  | inactive | inactive
Oc1ccccc1-c1nnco1 | inactive | inactive | inactive | inactive | inactive | inactive | inactive | inactive | inactive | inactive |  | inactive
CC(C)NC(=O)c1ccc(C=O)cc1 | inactive | inactive | inactive | inactive | inactive | inactive | inactive | inactive |  | inactive | inactive | inactive
O=C1Nc2cc(Cl)ccc2Oc2ccccc21 | inactive | inactive | inactive | inactive | inactive | inactive | inactive | inactive | inactive |  | inactive | 
CCCCCCCCCCCCCCCCCCN(C)C | inactive | inactive | inactive | inactive | inactive | inactive | inactive |  | inactive | inactive | inactive | 
CCOC(=O)O[C@]1(C(=O)OCCl)CC[C@H]2[C@@H]3CCC4=CC(=O)C=C[C@]4(C)[C@H]3[C@@H](O)C[C@@]21C | inactive | inactive | inactive | inactive | inactive | inactive | inactive | inactive | inactive | inactive |  | inactive
CC1(C)O[C@@H]2C[C@H]3[C@@H]4C[C@H](F)C5=CC(=O)C=C[C@]5(C)[C@@]4(F)[C@@H](O)C[C@]3(C)[C@]2(C(=O)CO)O1 | inactive | inactive | inactive | inactive | inactive | inactive | inactive | inactive |  | inactive | inactive | inactive
CC(C)C(=O)Nc1cccc(C2CN3CCSC3=N2)c1 (stereo not drawn) | inactive | inactive | inactive | inactive | inactive | inactive | inactive | inactive |  | inactive | inactive | inactive
CCN(CC)CCN | inactive | inactive | inactive | inactive | inactive | inactive | inactive | inactive | inactive |  | inactive | inactive
CCCC(=O)Nc1ccc(O)c(C(C)=O)c1 | inactive | inactive | inactive | inactive | inactive | inactive | inactive | inactive | inactive | inactive |  | inactive
CCOc1c(N2CCOCC2)cnn(C)c1=O | inactive | inactive | inactive | inactive | inactive | inactive | inactive | inactive | inactive | inactive |  | inactive
